The nature of assay [1]: E. coli DRC41 culture turbidity changes, primary screen, E. coli filamentation inducer project, strain DRC41, OD650, 48 h (AID 1152).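 Further: E. coli MC1000 strain DRC41 lacking acrAB efflux pump and sulA.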 The settings on record: E. coli DRC41 (acrAB sulA), higher = more signal, called active from +8 up or from −8 down.
Assay [2] is described as follows: small-molecule binders of probe aLefty1, primary screen, biochemical, small-molecule microarray, 635/667 nm fluorescence (AID 1153).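 Further: score merges spot fluorescence with signal-to-noise ratio from the scanned slide images.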 The settings on record: higher = more signal.
Assay [3] in a line: PSAC antagonists in infected red cells, primary screen, cell-based, P. falciparum Indochina, OD700, 1 h (AID 1154). The conditions noted are these: P. falciparum Indochina infected RBC osmotic lysis, higher = more signal, called active from +8 up or from −8 down.
Assay [4] is described as follows: PSAC antagonists in infected red cells, primary screen, cell-based, P. falciparum Indochina, OD700, 2 h (AID 1155).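 Further: lysis reports solute entry through the parasite surface anion channel PSAC; channel blockers reduce lysis of infected cells.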 The conditions noted are these: P. falciparum Indochina infected erythrocytes, osmotic lysis OD700; higher = more signal, called active from +8 up or from −8 down.
Assay [5] is described as follows: osmotic lysis modulators in infected erythrocytes, primary screen, PSAC antagonist project, cell-based, P. falciparum Indochina, OD700, 3 h (AID 1156). The settings on record: higher = more signal, called active from +8 up or from −8 down.
The nature of assay [6]: PSAC antagonists in infected red cells, primary screen, cell-based, P. falciparum Indochina, OD700, 18 h (AID 1157). The conditions noted are these: P. falciparum Indochina infected erythrocytes, osmotic lysis OD700, 18 h; higher = more signal, called active from +8 up or from −8 down.
A short description of assay [7]: modulators of S6 phosphorylation in cells, primary screen, cell-based, A549, cytoblot, luminescence, serum-stimulated (AID 1158).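 Further: serum-stimulated A549 lung adenocarcinoma cells; signal is phosphorylated S6 detected by cytoblot immunostaining with HRP secondary.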 The settings on record: A549 phospho-S6 cytoblot, 5 h, higher = more signal.
Assay [8] concerns the target NADPH oxidase 2 (Homo sapiens) (UniProt P04839). Briefly: NOX2-dependent H2O2 signal modulators, primary screen, NOX inhibitor project, cell-based, HEK293-NOX2, PMA-stimulated, Amplex Red fluorescence (AID 1159). Further: test concentration not given here. The conditions noted are these: 45 min, higher = more signal, called active from +8 up or from −8 down.
The target in assay [9] is NADPH oxidase 4 (Homo sapiens) (UniProt Q9NPH5). Briefly: NOX4-dependent H2O2 signal modulators, primary screen, NOX inhibitor project, cell-based, HEK293-NOX4, tetracycline-induced, Amplex Red fluorescence (AID 1160). The conditions noted are these: 45 min, higher = more signal, called active from +8 up or from −8 down.
Chain of NADPH oxidase 4 (Homo sapiens) (Q9NPH5 whole entry, looked up): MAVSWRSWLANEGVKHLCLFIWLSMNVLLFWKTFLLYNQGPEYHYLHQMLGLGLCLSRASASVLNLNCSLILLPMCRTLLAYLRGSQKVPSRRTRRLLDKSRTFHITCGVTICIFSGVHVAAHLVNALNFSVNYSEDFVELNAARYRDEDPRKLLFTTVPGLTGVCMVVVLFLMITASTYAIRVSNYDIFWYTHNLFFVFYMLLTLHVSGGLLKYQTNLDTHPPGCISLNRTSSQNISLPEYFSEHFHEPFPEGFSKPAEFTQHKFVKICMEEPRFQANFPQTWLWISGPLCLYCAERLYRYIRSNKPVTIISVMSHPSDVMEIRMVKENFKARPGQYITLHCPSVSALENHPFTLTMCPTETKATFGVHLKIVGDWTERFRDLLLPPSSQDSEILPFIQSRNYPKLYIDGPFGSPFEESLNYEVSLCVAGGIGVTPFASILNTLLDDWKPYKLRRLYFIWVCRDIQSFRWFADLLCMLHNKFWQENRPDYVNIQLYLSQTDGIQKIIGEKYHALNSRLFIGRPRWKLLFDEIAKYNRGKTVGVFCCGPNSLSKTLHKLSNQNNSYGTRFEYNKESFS
In assay [10] the target is NADPH oxidase 5 (Homo sapiens) (UniProt Q96PH1). Briefly: NOX5-dependent H2O2 signal modulators, primary screen, NOX inhibitor project, cell-based, HEK293-NOX5, Amplex Red fluorescence (AID 1161). The conditions noted are these: HEK293-NOX5, ionomycin, 45 min, higher = more signal.
Chain of NADPH oxidase 5 (Homo sapiens) (Q96PH1 whole entry, looked up): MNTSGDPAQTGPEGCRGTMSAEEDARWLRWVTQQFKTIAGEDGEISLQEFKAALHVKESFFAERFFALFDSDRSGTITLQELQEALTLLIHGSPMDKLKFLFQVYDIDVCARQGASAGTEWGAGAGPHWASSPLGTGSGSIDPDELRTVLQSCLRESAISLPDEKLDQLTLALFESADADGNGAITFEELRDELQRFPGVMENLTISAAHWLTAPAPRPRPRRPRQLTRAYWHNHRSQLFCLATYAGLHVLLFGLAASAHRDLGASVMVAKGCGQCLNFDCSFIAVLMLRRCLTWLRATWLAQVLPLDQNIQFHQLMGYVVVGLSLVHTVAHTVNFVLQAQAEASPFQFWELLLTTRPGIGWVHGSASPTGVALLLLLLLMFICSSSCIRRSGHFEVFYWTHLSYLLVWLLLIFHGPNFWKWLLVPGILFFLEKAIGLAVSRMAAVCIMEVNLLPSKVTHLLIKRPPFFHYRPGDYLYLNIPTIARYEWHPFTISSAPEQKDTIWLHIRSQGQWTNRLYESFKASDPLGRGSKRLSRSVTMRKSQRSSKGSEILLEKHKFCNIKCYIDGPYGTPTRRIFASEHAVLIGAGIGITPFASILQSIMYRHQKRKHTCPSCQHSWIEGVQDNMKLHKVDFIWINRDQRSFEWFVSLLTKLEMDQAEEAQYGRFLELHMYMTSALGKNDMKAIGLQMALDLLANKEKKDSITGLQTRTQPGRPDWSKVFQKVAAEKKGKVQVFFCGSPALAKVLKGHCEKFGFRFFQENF
Assay [11] in a line: A549 cell viability effects, profiling panel, calcein-AM fluorescence, 48 h, basal (AID 1162). Further: test concentration not given here. The settings on record: higher = more signal.
Assay [12] in a line: adipocyte viability effects, profiling panel, cell-based, 3T3-L1 adipocytes, calcein-AM fluorescence, 48 h, basal (AID 1163). Further: test concentration not given here. The settings on record: 3T3-L1 adipocytes viability, higher = more signal.
Assay [13] can be described thus: HepG2 cell viability effects, profiling panel, calcein-AM fluorescence, 48 h, basal (AID 1164). Further: test concentration not given here. The conditions noted are these: higher = more signal.
Assay [14] in a line: MM1S cell viability effects, profiling panel, calcein-AM fluorescence, 48 h, basal (AID 1165).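 Further: viability of MM1S multiple myeloma cells under basal unstimulated conditions; test concentration not given here.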 The settings on record: higher = more signal.
A short description of assay [15]: basal RPMI8226 viability, no added stimulus, profiling panel, cell-based, calcein-AM fluorescence, 48 h, PK04 Diversity Set (AID 1166).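 Further: cells grown under basal conditions without added stimulus; test concentration not given here.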 The settings on record: RPMI8226 myeloma viability, higher = more signal.
A short description of assay [16]: basal HepG2 mitochondrial membrane potential changes, profiling panel, cell-based, JC-1 fluorescence, 24 h, 100 nL compound (AID 1167). Further: test concentration not given here. The settings on record: higher = more signal.
Assay [17] in a line: basal 3T3-L1 adipocyte mitochondrial potential changes, profiling panel, cell-based, JC-1 fluorescence, 3T3-L1 adipocytes, 24 h, 100 nL compound (AID 1168). Further: test concentration not given here. The conditions noted are these: JC-1 mitochondrial fluorescence, higher = more signal, called active from +8 up or from −8 down.
Assay [18] in a line: basal RPMI8226 mitochondrial membrane potential changes, profiling panel, cell-based, JC-1 fluorescence, 24 h, 100 nL compound (AID 1169). Further: test concentration not given here. The settings on record: RPMI8226 myeloma, JC-1 mitochondrial potential fluorescence, higher = more signal.
The nature of assay [19]: basal MM1S mitochondrial membrane potential changes, profiling panel, cell-based, JC-1 fluorescence, 24 h, 100 nL compound (AID 1170). Further: test concentration not given here. The settings on record: higher = more signal.
Assay [20] in a line: A549 lung cancer cell viability effects, profiling panel, resazurin fluorescence, 24 h, PK04 Diversity Set (AID 1171). Further: test concentration not given here. The conditions noted are these: higher = more signal, called active from +8 up or from −8 down.

Active and inactive are the calls of the source.

Chain of NADPH oxidase 2 (Homo sapiens) (P04839 whole entry, looked up): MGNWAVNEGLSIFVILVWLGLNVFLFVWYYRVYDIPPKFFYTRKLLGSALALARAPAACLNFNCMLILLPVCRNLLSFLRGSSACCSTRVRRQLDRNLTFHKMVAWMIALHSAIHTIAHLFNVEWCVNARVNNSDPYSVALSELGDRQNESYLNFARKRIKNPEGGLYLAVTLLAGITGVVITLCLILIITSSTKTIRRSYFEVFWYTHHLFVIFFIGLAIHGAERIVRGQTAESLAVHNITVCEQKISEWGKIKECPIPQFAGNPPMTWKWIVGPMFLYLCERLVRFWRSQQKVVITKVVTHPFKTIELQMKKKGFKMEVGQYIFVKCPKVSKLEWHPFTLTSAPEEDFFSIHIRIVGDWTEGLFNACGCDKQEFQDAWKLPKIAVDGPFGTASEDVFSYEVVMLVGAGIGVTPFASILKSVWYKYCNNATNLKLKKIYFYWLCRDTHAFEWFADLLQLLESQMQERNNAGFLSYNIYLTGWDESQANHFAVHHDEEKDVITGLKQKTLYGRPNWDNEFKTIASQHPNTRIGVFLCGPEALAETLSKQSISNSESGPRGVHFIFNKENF

With `O=C1O[C@@H](c2ccccc2)[C@@H](c2ccccc2)N2[C@@H](c3ccc(OCCO)cc3)[C@]3(C(=O)Nc4ccc(C#CC5=CCCCC5)cc43)[C@@H](C(=O)O)[C@H]12`, the z-score is -0.584 (inactive) in assay [1]; -3.36 (inactive) in assay [3]; -1.76 (inactive) in assay [4]; -10.6 (active) in assay [5]; -0.957 (inactive) in assay [6]; -0.106 in assay [7]. The z-score in assay [8] is 1.67 (inactive); in assay [9], -1.08 (inactive); in [10] it was -0.216; in assay [11], 1.09; in [12] it was 0.771; in [13], -0.128. The z-score in [14] was -3.21; in assay [15], -4.57; in assay [16], -4.12; in [17] it was -4.9 (inactive); in [18], -0.946; in assay [19] it was -1.42. For the same compound, in assay [20], the z-score is 0.872 (inactive). For the same compound, the composite z-score in assay [2] was -0.0827.
Turning to `CCCCC(O)C1C=CC2C(=O)N(C3CCCCC3)C(=O)C2N1Nc1ccc(OC)cc1` (stereo not given), the z-score in [1] was -0.436 (inactive); in [3], 3 (inactive); in [4], 1.24 (inactive); in assay [5] it was 0.517 (inactive); in [6], 0.684 (inactive); in assay [7] it was -0.62. The z-score in assay [8] is -0.937 (inactive); in [9], -2.06 (inactive); in [10], -1.43; in assay [11], -0.875; in assay [12] it was 0.325; in assay [13] it was -0.572. Besides, the z-score is 0.0802 in [14]; -1.22 in assay [15]; -0.307 in assay [16]; -0.109 (inactive) in assay [17]; -0.111 in [18]; 0.024 in assay [19]. For the same compound, in [20], the z-score was 0.112 (inactive). This compound displayed a composite z-score in assay [2] of 0.366.
For `C=C[C@@H](COC(C)=O)N(Cc1ccccc1[N+](=O)[O-])S(=O)(=O)c1ccc(Br)cc1`, the z-score in [1] is 1.43 (inactive); in assay [3] it was 2.44 (inactive); in assay [4], -0.407 (inactive); in assay [5], -0.885 (inactive); in assay [6], -0.709 (inactive); in [7] it was 3.16. For the same compound, the z-score was -4.3 (inactive) in assay [8]; -0.628 (inactive) in assay [9]; -1.98 in assay [10]; 1.8 in [11]; 0.425 in [12]; -0.491 in assay [13]. In addition, the z-score in [14] is -0.531; in assay [15] it was 0.0618; in [16], -0.464; in assay [17], -0.34 (inactive); in assay [18], -0.872; in [19], -0.189. Moreover, the z-score in [20] is -1.61 (inactive). Moreover, the composite z-score in assay [2] is -0.339.
`CCOC(=O)[C@H]1C/C=C/C[C@H](C(=O)OCC)C(=O)O[C@H]2[C@@H](OC)O[C@H](CO)[C@@H](OC(=O)Nc3ccc4c(c3)OCO4)[C@@H]2OC1=O`: the z-score in assay [1] is 1.2 (inactive); in assay [3] it was 4.49 (inactive); in assay [4] it was 1.81 (inactive); in assay [5], -0.564 (inactive); in [6] it was 1.73 (inactive); in assay [7] it was 0.483. Further, the z-score in assay [8] is -1.09 (inactive); in assay [9] it was -0.854 (inactive); in assay [10], -0.02; in assay [11] it was -2.58; in assay [12], -0.256; in [13], -5. In addition, the z-score is -3.35 in assay [14]; -4.14 in assay [15]; -3.1 in assay [16]; 1.56 (inactive) in assay [17]; -0.975 in assay [18]; -1.75 in assay [19]. In assay [20], the z-score is -5 (inactive). The same compound came in with a composite z-score in [2] of -0.0727.

The values are drawn from PubChem BioAssay.
